# Assay results from PubChem BioAssay AID1347131 (National Center for Advancing Translational Sciences (NCATS), 2019).
# Screen size: about 410,000 compounds; about 2,000 (0.49%) were called active. Another 8% or so got no clear call; they are omitted. Many of the other results were omitted from the sample, so actives are more common in it than they were. Values without a mark were called inactive. Calls follow the shape of the full dose curve; tested in HEK293 reporter line.
# Experiment: qHTS Assay for Foot and Mouth Disease Virus Antivirals: Primary Screen against the MLPCN compound library; also: nearly all actives have a fitted effect of over 55% in size
# Conditions: FMDV antiviral cell-based qHTS; series mostly up to 57.9 µM; activity, negative = inhibition: at the top concentration
# Potency is read from the fitted curve at half-maximal effect.
Compound,"activity, negative = inhibition [%]",Potency
Cc1ccc(NC(=O)CN2C(=O)NC3(CCCCC3C)C2=O)cc1S(=O)(=O)N1CCCCC1 (stereo not drawn),-32.2,
Cc1ccc(CSc2nc3ccccc3cc2C=O)cc1,-33.3,
O=C(Oc1cccc(/C=N/Nc2nc(N3CCOCC3)nc(N3CCOCC3)n2)c1)c1ccco1,-35.2,
CCCCn1c(=O)[nH]c(=O)c2c1nc(CN1C(=O)c3ccccc3S1(=O)=O)n2CCC,-41.4,
CCc1ccc2oc(-c3cc(N=Cc4cccc(OC)c4O)ccc3O)nc2c1,,20 µM (active)
CC(=O)c1sc(NC(=O)c2cc(-c3ccccc3)nn2-c2ccccc2)nc1C,-34.9,
COc1cc(SC)ccc1C(=O)NCCOc1c(C)cc(C)cc1C,-35.5,
COc1cc(NC(=O)c2noc3c2CCc2ccccc2-3)cc(OC)c1OC,-31.7,
O=C(N/N=C/c1ccc2ncccc2c1)c1ccco1,,14.1 µM (active)
CC(=O)NNC(=S)NC(=O)C(c1ccccc1)c1ccccc1,-36.8,
CC1(Cc2cc(Cl)ccc2C(F)(F)F)C(=O)Nc2c(Cl)cccc21 (stereo not drawn),-32.7,
C/C(N)=C(/C#N)C(=O)CSc1nc2ccc(C)cc2[nH]1,,22.4 µM (active)
Cn1c(=O)[nH]c(=O)c2c1nc(N1CCCCC1)n2CC(O)COc1ccc([N+](=O)[O-])cc1 (stereo not drawn),,10 µM (active)
CCOC1=C2CN(S(=O)(=O)c3ccc(C)cc3)[C@H](c3ccccc3)C[C@@H]2N(S(=O)(=O)c2ccc(C)cc2)[C@H](c2cccc(C)c2)C1,-33.1,
O=C(Nc1ccccc1Cc1ccccc1)c1ccccc1NS(=O)(=O)c1ccc(Cl)s1,-37.5,
CCc1ccc(NC(=O)CSCc2nc(N)nc(Nc3ccccc3CC)n2)cc1,-34.6,
O=C(/C=C/Nc1ccccc1)c1ccccc1,,7.94 µM (active)
CN(C)S(=O)(=O)N1CCC(Oc2cccc(C(=O)NCCC3=CCCCC3)c2)CC1,-46.3,
COc1ccc(C(=O)Nc2ccc(C)c(S(=O)(=O)N3CCOCC3)c2)cc1S(=O)(=O)N1CCCC1,-31.5,
CCOC(=O)c1sc2ccc(S(=O)(=O)N3CCCCC3)cc2c1N,,17.8 µM (active)
O=c1c2cnn(-c3ccccc3)c2ncn1Cc1ccccc1,-37.6,
O=C1Nc2ccc(Br)cc2/C1=C/C(=O)c1ccccc1,-31.5,
COC(=O)c1[nH]c2ccccc2c1NC(=O)CN1CCN(c2cccc(OC)c2)C(C)C1 (stereo not drawn),,28.2 µM (active)
COc1ccc(C)cc1NC(=O)/C=C/c1ccc(OC)c(S(=O)(=O)N2CCOCC2)c1,-31.7,
CC(C)C[C@H]1CN=C(N(C)C)N1CCCCc1ccccc1,-30.1,

Compound,"activity, negative = inhibition [%]",Potency
Cc1ccc(N2C(=O)CC(N3CCN/C3=C3\CC/C(=C\c4ccccc4)C3=O)C2=O)cc1 (stereo not drawn),-34.8,
COc1cc(/C=C2\SC(=O)N(c3cccc(Cl)c3)C2=O)cc([N+](=O)[O-])c1O,-35,
CSc1ccccc1NC(=O)CSCc1ccc(Br)cc1,-36.5,
N#C/C(=C\c1ccc(OCc2ccc(C(=O)O)cc2)cc1)C(=O)N1CCOCC1,,10 µM (active)
C[C@H]1CN([C@@H](C)CO)C(=O)c2cc(NC(=O)C3CCCCC3)ccc2O[C@H]1CN(C)Cc1ccc(-c2ccccc2)cc1,-33.5,
Cc1nn(-c2ccccc2)nc1C(=O)NN,-32,
COc1ccccc1NC(=O)c1c(N=Cc2cccc([N+](=O)[O-])c2)cnn1C,-31.2,
CCCNNC(=O)C(O)(c1ccccc1)c1ccccc1,-31.8,
CCn1nc(-c2ccccc2)c2nc3ccccc3nc21,-34.2,
CCOC(=O)Cn1nc(C)c(NC(=O)COc2ccc(OC)cc2)c1C,-31.4,
O=C(CSCc1ccc(F)cc1)N1CCN(c2ccc(F)cc2)CC1,-30.1,
Cn1c(=O)c2c(nc(N3CCCCC3)n2CC(O)COc2ccccc2)n(C)c1=O (stereo not drawn),-33.1,
C=CC[C@@H](Cc1ccc(F)cc1)C(=O)OC[C@H]1CCCN1C(=O)[C@@H](CC=C)CC(=O)N(CCO)Cc1ccccc1,-34.2,
C=C(C(=O)c1ccccc1)C(c1ccccc1)C(C)C(=O)c1ccccc1 (stereo not drawn),-30.2,
CS(=O)(=O)c1ccc(C(=O)Nc2cccc(-c3nc4ccccc4[nH]3)c2)cc1,-32.3,
CC1CCc2sc(C(=O)N3CCN(c4ncccn4)CC3)cc2C1 (stereo not drawn),-18.6,
Cc1ccc(NC(=O)c2cc3ccccc3oc2=O)cc1S(=O)(=O)N(C)C,-86.8,
CN1/C(=C\C(=O)CSc2nnc(N)s2)C(C)(C)c2ccccc21,-30.2,
Cc1ccc(-n2ncc3c(N4CCCCCC4)ncnc32)cc1,-98.4,
O=C1NC(=O)N(Cc2ccccc2)C(=O)/C1=C\N1CCCc2ccccc21,-2.94,
COc1ccccc1-c1noc(-c2ccc(N3CCN(c4ccccc4)CC3)c([N+](=O)[O-])c2)n1,-38.3,
CN1CCN(C(=O)c2cc3nc(-c4ccccc4)cc(C(F)(F)F)n3n2)CC1,-43.7,
O=S(=O)(Nc1ccccc1Cl)c1ccc2[nH]c(=S)oc2c1,-33.6,
CCOC(=O)c1ccc(N2C=C(C(=O)OC)C(c3ccc(OC)c(O)c3)C(C(=O)OC)=C2)cc1,-35,
O=C(Nc1ccccn1)C(F)(F)C(F)(F)C(F)(F)C(F)(F)C(=O)Nc1ccccn1,-32.3,

Compound,"activity, negative = inhibition [%]",Potency
COc1ccc(OC)c(S(=O)(=O)Nc2ccc(F)cc2)c1,125,
Cc1ccccc1OCc1nnc(SCC(=O)Nc2c(C)n(C)n(-c3ccccc3)c2=O)n1-c1ccccc1,-43.3,
CC(=O)c1sc(NC(=O)C2COc3ccccc3O2)nc1C (stereo not drawn),,11.2 µM (active)
Nc1cc(-c2ccc(Br)cc2)nn1S(=O)(=O)c1ccccc1,-33,
O=C(COc1ccc(Br)cc1)N1CCN(c2ccccc2)CC1,-33.6,
Cc1ccc(S(=O)(=O)N(C)CCCC(=O)Nc2cc(C)ccc2C)cc1,-34.2,
CCCc1cnc(N2CCN(C(=O)c3ccc(F)cc3)CC2)nc1,-41.6,
COc1ccc(NC(=O)c2sc3nc(-c4cc5cccc(OC)c5oc4=O)[nH]c(=O)c3c2C)cc1,-12.9,
Cc1ccc(S(=O)(=O)Nc2nc(C)c(C)s2)cc1,101,
Cn1ncc(S(=O)(=O)Cc2ccccc2)c(Cl)c1=O,,20 µM (active)
Cc1ccc(/C=C/c2nc3ccccc3n2S(=O)(=O)c2cccc(Cl)c2)cc1,,8.91 µM (active)
CCn1c(N2CCN(S(=O)(=O)c3ccccc3C(F)(F)F)CC2)nc2ccccc21,-46.9,
CCCNC(=O)c1ccc(-c2nc3ccccc3s2)s1,,14.1 µM (active)
CC(=O)c1cc(-c2ccccc2)n(CC(=O)Nc2ccc(C)c(C)c2)c1C,,inactive
Cc1ccccc1-c1ccnc2c(-c3ccc(F)cc3)c(C)nn12,,28.2 µM (active)
CCn1c(SCC(=O)N/N=C/c2c[nH]c3ccccc23)nnc1-c1ccc(Cl)cc1,-32.6,
CC(C)(C)C(=O)Nc1ccc(-c2nc3ccccc3s2)cc1,-67.5,
COc1ccc2[nH]cc(CCNc3ncncc3-c3ccoc3)c2c1,,22.4 µM (active)
Cc1cc(NC(=O)c2ccc3c(c2)OCO3)ccc1NC(=O)c1ccccc1,-94.1,
CC(=O)c1ccc(N2CCN(C(=O)CCCCn3c(=O)[nH]c4ccsc4c3=O)CC2)cc1,-34.1,
CC(=O)Nc1ccc(S(=O)(=O)c2ccc([N+](=O)[O-])cc2)cc1,-32.5,
Cc1noc(C)c1CSc1nnc(-c2cc(Cl)ccc2Cl)n1N,-31.2,
COc1ccc(C2C3C=CCC(c4cccc(-c5ccc(C)cc5)c4)C3C(=O)N2Cc2ccccc2)cc1Cl (stereo not drawn),,12.6 µM (active)
CCN(CC)c1ccc2cc(C(=O)NNC(=O)c3ccc(S(=O)(=O)N4CCCCC4)cc3)c(=O)oc2c1,-31,
CCc1nc2ccc(C(=O)Nc3cc(-c4ccccc4)ccc3OC)cn2c1N(C=O)CCC(C)C,-32.4,

Compound,"activity, negative = inhibition [%]",Potency
CCOC(=O)c1sc(=S)n(C)c1NC(=O)c1ccccc1,-30.6,
CN(c1ccccc1)S(=O)(=O)c1ccc(Cl)c(C(=O)Nc2nc3ccccc3[nH]2)c1,-40.3,
COc1cc(/C=C2/CCc3ccccc3C2=O)cc(OC)c1OC,-30.1,
O=C(c1ccco1)N1CCN(c2ncnc3c2[nH]c2ccc(Br)cc23)CC1,,31.6 µM (active)
O=C1c2ccccc2C(=O)C1c1ccnc2ccccc12,,14.1 µM (active)
CCN1C(=O)[C@H]2[C@@H](c3ccc(-c4ccc(Cl)c(Cl)c4)c(OC)c3)N[C@@](C)(C(=O)OC)[C@H]2C1=O,-42.9,
O=C(NCc1ccccn1)c1ccccc1OCc1ccc(Cl)cc1Cl,-31.9,
Cc1cccc(C)c1-n1nnnc1C(c1ccnc2ccccc12)N(CCN(C)C)Cc1ccccc1 (stereo not drawn),-41.8,
Cc1ccc(C(=O)COC(=O)c2cc(Cl)ccc2O)cc1[N+](=O)[O-],-36.5,
CC(=O)N1CCc2cc(S(=O)(=O)CCC(=O)N3CCN(c4cc(C)ccc4C)CC3)ccc21,-32.1,
Cc1ccc2[nH]c(C(=O)N3CCCCC3)cc2c1,100,
O=C(COc1ccc(F)cc1)Nc1ccc2nc(SCC(=O)N3CCOCC3)sc2c1,,25.1 µM (active)
CC(C)Oc1ccc(C(=O)Nc2ccc3oc(-c4ccncc4)nc3c2)cc1,-28.6,
COc1ccc(C(O)(CC(C)C)C(CN2CCOCC2)c2ccccc2)cc1 (stereo not drawn),-37.2,
O=C(Nc1ccc(Cl)c(C(F)(F)F)c1)c1cc2nc(-c3ccc4c(c3)OCO4)cc(C(F)(F)F)n2n1,-21.9,
Cc1nc(NC(=O)/C=C/c2ccc(C(C)(C)C)cc2)sc1C(=O)N(C)C,-38.4,
CCOc1ccc(C(=O)N(Cc2cc(OC)c(OC)c(OC)c2)c2ccccn2)cc1,-32.4,
CC1CC(C)CN(S(=O)(=O)c2ccc(C(=O)Nc3sccc3C(N)=O)cc2)C1 (stereo not drawn),,8.91 µM (active)
O=C(/C=C/c1cccs1)c1cc(Cl)ccc1OC(=O)N1CCOCC1,,17.8 µM (active)
O=C(CSC1=NCCS1)N1CCN(c2ccccc2)CC1,-31.3,
COC1=CC(=O)c2ccccc2C1=O,-46.7,
COc1cccc(C(=O)Nc2cccc(OCc3cc(=O)n4cccc(C)c4n3)c2)c1,-33.9,
COc1ccc(NC(=O)c2cc3ccccc3o/c2=N\NS(=O)(=O)c2ccc(C)cc2)cc1,64,
